Reference: PubChem BioAssay
Calls of active or inactive are those of the source.

Tests used:
[1] = test system: Plasmodium falciparum Sir2 (PF13_0152, Sir2A); assay: Plasmodium falciparum Sir2A binding compounds – biochemical, small-molecule microarray, 635 nm fluorescence, primary screen (AID 1098); conditions: fluorescence 635 nm, higher = more signal;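 further: score merges spot fluorescence intensity with its signal-to-noise ratio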
[2] = probe aDKK1 binding to arrayed compounds – biochemical, biotinylated probe, 635/667 nm fluorescence, primary screen (AID 1099); conditions: small-molecule microarray, higher = more signal;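 further: score merges 667nm spot fluorescence with signal to noise across triplicate slides; reference of the scale not given here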
[3] = probe aCHRDL2 binding to arrayed compounds – biochemical, biotinylated probe, 635/667 nm fluorescence, primary screen (AID 1100); conditions: small-molecule microarray, higher = more signal
[4] = change in splice reporter luminescence, either direction, cell-based, HEK293, spliceosome inhibition project, primary screen (AID 1101); conditions: HEK293 splicing luciferase reporter, 24 h, higher = more signal, called active from +8 up or from −8 down;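 further: HEK293 cells carrying a splicing-competent luciferase reporter gene; test concentration not given here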
[5] = target: Fibroblast growth factor 10 (Homo sapiens) (UniProt O15520); assay: compounds binding fibroblast growth factor 10 – biochemical, small-molecule microarray, 635 nm fluorescence, primary screen (AID 1102); conditions: FGF10 binding, fluorescence 635 nm, higher = more signal
Chain of Fibroblast growth factor 10 (Homo sapiens) (O15520 whole entry, looked up): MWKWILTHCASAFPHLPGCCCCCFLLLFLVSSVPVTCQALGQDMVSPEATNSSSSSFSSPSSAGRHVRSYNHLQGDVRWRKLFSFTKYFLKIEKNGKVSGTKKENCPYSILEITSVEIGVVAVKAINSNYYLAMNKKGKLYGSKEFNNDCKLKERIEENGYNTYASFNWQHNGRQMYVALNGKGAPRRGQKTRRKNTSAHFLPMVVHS

[6] = test system: glycogen synthase kinase-3 (GSK3A per assay name; protocol says GSK3B); assay: compounds binding glycogen synthase kinase-3 – biochemical, small-molecule microarray, 635 nm fluorescence, GSK3A, primary screen (AID 1103); conditions: fluorescence 635 nm, higher = more signal; further: the record names both GSK3A and GSK3B
[7] = target: Epidermal growth factor receptor (Homo sapiens) (UniProt P00533); assay: compounds binding epidermal growth factor receptor – biochemical, small-molecule microarray, 635 nm fluorescence, primary screen (AID 1104); conditions: EGFR binding, higher = more signal;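 further: score merges 667 nm emission intensity with spot signal to noise over triplicate slides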
Chain of Epidermal growth factor receptor (Homo sapiens) (P00533 whole entry, looked up): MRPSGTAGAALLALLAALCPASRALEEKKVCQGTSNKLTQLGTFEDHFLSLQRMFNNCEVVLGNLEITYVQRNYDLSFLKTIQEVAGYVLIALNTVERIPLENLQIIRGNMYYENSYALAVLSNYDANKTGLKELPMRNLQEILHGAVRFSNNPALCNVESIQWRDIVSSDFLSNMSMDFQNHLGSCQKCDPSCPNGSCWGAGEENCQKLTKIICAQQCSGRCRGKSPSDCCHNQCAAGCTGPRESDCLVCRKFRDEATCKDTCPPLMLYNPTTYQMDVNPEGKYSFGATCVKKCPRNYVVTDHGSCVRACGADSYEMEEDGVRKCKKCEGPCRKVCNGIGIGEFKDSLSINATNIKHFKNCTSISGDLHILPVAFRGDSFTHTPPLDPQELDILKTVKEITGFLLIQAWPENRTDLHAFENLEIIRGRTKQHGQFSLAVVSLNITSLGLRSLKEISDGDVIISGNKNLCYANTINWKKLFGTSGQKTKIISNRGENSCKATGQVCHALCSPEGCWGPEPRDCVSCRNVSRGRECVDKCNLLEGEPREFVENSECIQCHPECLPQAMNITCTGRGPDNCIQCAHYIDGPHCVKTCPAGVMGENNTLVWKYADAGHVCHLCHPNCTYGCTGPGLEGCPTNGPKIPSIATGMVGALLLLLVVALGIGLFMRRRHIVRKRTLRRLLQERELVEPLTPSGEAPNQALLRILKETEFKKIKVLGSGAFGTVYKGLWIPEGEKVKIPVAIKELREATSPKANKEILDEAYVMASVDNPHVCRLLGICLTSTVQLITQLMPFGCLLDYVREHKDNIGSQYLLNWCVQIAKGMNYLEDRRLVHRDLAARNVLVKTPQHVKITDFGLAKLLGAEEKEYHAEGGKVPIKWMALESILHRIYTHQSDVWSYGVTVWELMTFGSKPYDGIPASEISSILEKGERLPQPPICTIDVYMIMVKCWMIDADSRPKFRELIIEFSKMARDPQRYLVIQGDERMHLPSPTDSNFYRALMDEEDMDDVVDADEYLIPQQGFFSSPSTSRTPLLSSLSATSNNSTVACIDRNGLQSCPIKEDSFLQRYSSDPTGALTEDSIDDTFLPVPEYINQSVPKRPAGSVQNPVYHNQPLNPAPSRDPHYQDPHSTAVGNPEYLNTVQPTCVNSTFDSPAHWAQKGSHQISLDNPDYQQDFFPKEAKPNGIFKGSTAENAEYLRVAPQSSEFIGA

[8] = target: Follistatin-related protein 3 (Homo sapiens) (UniProt O95633); assay: compounds binding follistatin-related protein 3 – biochemical, small-molecule microarray, 635 nm fluorescence, primary screen (AID 1105); conditions: FSTL3 binding, higher = more signal;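 further: score merges emission near 667 nm and signal to noise per printed spot across three slides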
Chain of Follistatin-related protein 3 (Homo sapiens) (O95633 whole entry, looked up): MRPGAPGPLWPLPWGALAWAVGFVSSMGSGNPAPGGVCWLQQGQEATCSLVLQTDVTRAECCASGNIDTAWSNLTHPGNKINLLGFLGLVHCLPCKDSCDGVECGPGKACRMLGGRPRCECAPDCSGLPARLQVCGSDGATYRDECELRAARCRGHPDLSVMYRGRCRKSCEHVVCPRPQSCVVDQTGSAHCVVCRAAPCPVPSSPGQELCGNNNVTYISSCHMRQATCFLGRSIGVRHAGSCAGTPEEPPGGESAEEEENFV

[9] = target: Dickkopf-related protein 1 (Homo sapiens) (UniProt O94907); assay: small molecules binding DKK1 protein – biochemical, small-molecule microarray, 635 nm fluorescence scan, primary screen (AID 1106); conditions: higher = more signal;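 further: score merges emission near 667 nm with signal to noise over three replicate slides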
Chain of Dickkopf-related protein 1 (Homo sapiens) (O94907 whole entry, looked up): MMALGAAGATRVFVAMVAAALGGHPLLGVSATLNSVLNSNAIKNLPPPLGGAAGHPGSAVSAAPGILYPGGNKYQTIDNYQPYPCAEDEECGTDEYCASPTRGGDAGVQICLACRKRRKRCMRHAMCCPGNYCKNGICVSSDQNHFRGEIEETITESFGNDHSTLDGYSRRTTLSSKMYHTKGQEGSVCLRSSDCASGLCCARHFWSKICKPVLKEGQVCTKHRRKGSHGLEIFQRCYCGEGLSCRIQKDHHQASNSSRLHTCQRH

[10] = test system: Inhibin beta A chain (activin A); assay: small molecules binding activin A – biochemical, small-molecule microarray, 635 nm fluorescence scan, primary screen (AID 1107); conditions: INHBA, higher = more signal;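 further: mouse activin A protein probed at 4.33 µg/mL on printed slides; score merges bound-protein fluorescence near 667 nm with spot signal-to-noise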

SMILES	composite z-score [1]	composite z-score [2]	composite z-score [3]	z-score [4]	composite z-score [5]	composite z-score [6]	composite z-score [7]	composite z-score [8]	composite z-score [9]	composite z-score [10]
[N-]=[N+]=Nc1ccccc1C[C@@]1(C(=O)NCCN2CCOCC2)N=C(c2ccc(OCCCO)cc2)O[C@@H]1c1ccccc1N=[N+]=[N-]	1.53	0.664	1.04	-0.222 (inactive)	0.968	1.31	-0.172	0.453	0.136	0.691
Cc1ccc(S[C@]2(C(=O)O)CC(=O)N(C3CCCCC3)[C@@H]2c2ccc(CO)cc2I)cc1	1.48	0.431	0.903	-0.443 (inactive)	1.27	0.797	-0.131	1.04	-0.231	1.06
CCCCC[C@H]1OC[C@@]23C=C(Br)[C@@H](CC12)[C@@]1(CO1)C3=O (stereo not given in full)	-0.501	-0.323	-0.515	0.424 (inactive)	0.106	-0.0067	0.0985	-0.0915	0.103	0.0936
O=C1C2C=CC(C(O)c3ccco3)N(Nc3ccccc3F)C2C(=O)N1c1ccccc1 (stereo not given)	0.926	0.497	1.01	0.901 (inactive)	0.285	0.179	-0.14	0.338	0.326	0.75
C=C(COC)/C(=C/C[C@H](OC(=O)c1ccncc1)c1ccccc1OCCO)c1cc(C(=O)OC)ccc1OC	0.515	-0.0213	-0.331	-0.0627 (inactive)	1.25	0.684	0.0709	1.33	0.242	1
CCCCC(=C=CC[C@H](O)c1ccc(OCCO)cc1)CCO	0.69	-0.194	0.208	-0.0149 (inactive)	0.0655	-0.686	-0.709	-0.24	-0.704	0.817
O[C@@H](Cc1ccccc1)[C@@H](/C=C/C1CC1)N(CC#Cc1ccccc1)Cc1ccccc1Br	-0.0214	-0.107	1.38	-1.39 (inactive)	-1.36	-0.689	-1.29	-1.62	-1.88	0.171
COc1ccc(C(=O)Nc2ccc(CN3C(=O)[C@]4(O[C@H](CC(=O)N5Cc6ccccc6C[C@H]5CO)[C@@H]([Si](C)(C)c5ccc(OC)cc5)[C@@H]4C)c4ccccc43)cc2)cc1	1.57	-0.196	-0.165	-1.18 (inactive)	1.06	0.837	0.749	0.833	0.786	0.518
COc1ccc(CCNC(=O)[C@@]2(Cc3ccccc3I)c3ccccc3C(=O)N(C3CCCCC3)[C@H]2c2ccc(CO)cc2)cc1	1.41	0.0563	0.58	-1.17 (inactive)	-0.277	0.302	-0.354	0.123	-0.41	0.272
COc1cc2c(cc1O)C(C1CC1)N(Cc1cccc(OC(F)(F)F)c1)CC2 (stereo not given)	-0.102	0.149	0.542	0.654 (inactive)	-0.293	-0.567	-0.881	-0.0671	-0.248	1.45
CCCCC(O)C1C=CC2C(=O)N(C)C(=O)C2N1N(c1ccccc1)c1ccccc1 (stereo not given)	1.5	0.866	1.31	1.44 (inactive)	0.42	1.02	0.0978	0.424	-0.73	1.18
Cc1cc(C)c(C(O)C2C=CC3C(=O)N(c4ccccc4)C(=O)C3N2Nc2ccccc2F)c(C)c1 (stereo not given)	0.622	-0.134	0.706	1.75 (inactive)	0.119	-0.574	-0.396	-0.191	-0.26	0.72
CCOc1cc(C(O)C2C=CC3C(=O)NC(=O)C3N2Nc2ccc(Cl)cc2Cl)ccc1O (stereo not given)	-0.402	0.737	0.942	1.22 (inactive)	-0.251	-0.848	-0.238	-0.859	-0.765	1.37
[N-]=[N+]=NCc1ccccc1[C@H]1OC(c2ccc(OCCCO)cc2)=N[C@@]1(Cc1ccccc1N=[N+]=[N-])C(=O)NCC(O)CO (stereo not given in full)	1.12	0.33	0.873	0.451 (inactive)	0.903	1.13	-0.186	0.681	-0.308	0.317
CN(C)C(=O)[C@@]1(Cc2ccccc2CN=[N+]=[N-])N=C(c2ccc(OCCCO)cc2)O[C@H]1c1ccccc1N=[N+]=[N-]	1.63	0.842	1	-0.731 (inactive)	0.884	0.588	-0.239	0.724	-0.451	0.987
CN(C)c1ccc(C(O)C2C=CC3C(=O)NC(=O)C3N2Nc2ccccn2)cc1 (stereo not given)	1.15	0.206	0.201	0.936 (inactive)	0.79	0.464	0.729	1.45	1.3	0.921
O=C1O[C@H](c2ccccc2)[C@H](c2ccccc2)N2[C@H]1[C@@H](C(=O)O)[C@]1(C(=O)Nc3ccc(C#CCCO)cc31)[C@H]2c1ccccc1OCCO	0.582	-0.445	0.094	-0.888 (inactive)	0.258	-0.532	-0.329	-0.224	-0.0493	0.671
